From PubChem BioAssay AID492992 (Johns Hopkins Ion Channel Center, 2010)
Out of some 4,900 compounds screened, about 2,100 (43%) were called active.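 How the source made its calls: active means thallium signal inhibited by more than 5 SD of the compound-free buffer control wells, on both duplicate plates; inactive means the rest.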 The set was probably picked from earlier hits. Not all results are given here.

molecular target: Potassium channel subfamily K member 9 (Homo sapiens) (UniProt Q9NPC2); assay: blockers of human TASK-3 (KCNK9) channel – HEK293 cells, thallium flux, duplicate, confirmation (AID 492992); settings: FluxOR thallium flux fluorescence, at 10 µM; hits give high values;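 on inhibition: 0% = assay buffer control wells without compound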
Sequence (Q9NPC2 whole entry, looked up): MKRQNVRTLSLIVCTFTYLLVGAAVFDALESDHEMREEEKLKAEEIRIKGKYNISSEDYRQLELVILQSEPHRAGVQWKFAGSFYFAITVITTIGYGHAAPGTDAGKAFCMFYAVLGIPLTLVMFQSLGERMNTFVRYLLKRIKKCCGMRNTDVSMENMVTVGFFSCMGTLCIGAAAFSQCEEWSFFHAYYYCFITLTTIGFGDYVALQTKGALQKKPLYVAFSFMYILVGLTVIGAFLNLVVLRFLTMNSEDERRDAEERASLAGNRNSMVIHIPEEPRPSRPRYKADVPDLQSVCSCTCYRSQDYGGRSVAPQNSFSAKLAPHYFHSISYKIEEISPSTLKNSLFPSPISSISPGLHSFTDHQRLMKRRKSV

Compound	inhibition
COc1ccc(C(C)=O)cc1COc1ccc(Cl)c(C)c1	46% (active)
C=CCc1cc(S(=O)(=O)c2ccc(O)c(CC=C)c2)ccc1O	69% (active)
COc1cccc(-c2cc3nc4c(c(N5CCC6(CC5)OCCO6)n3n2)CCCC4)c1	inactive
C/C(=N\NC(=S)Nc1ccc(C)cc1)c1cc2ccccc2o1	inactive
CCN(CC)S(=O)(=O)c1ccc(N(C)Cc2ccc(C(F)(F)F)cc2)nc1	inactive
CCN(CC)C(=O)CC1(c2ccccc2OC)CCOC(C(C)C)C1 (centres undefined)	36.5% (active)
O=C1CC(c2ccccc2)=NN1c1ccc([N+](=O)[O-])cc1	inactive
O=C(COC(=O)c1ccccc1)Nc1ccccc1Sc1ccccc1	35% (active)
O=C1CC(NNc2ccccc2)C(=O)N1c1cccc(Cl)c1 (centres undefined)	inactive
O=C(COc1ccc(Cl)cc1Cl)N/N=C/c1ccccn1	47% (active)
CCCCCn1c(=O)c(C(=O)OCC)c(Cl)c2ccccc21	45.5% (active)
CCCCCC(O)c1cccc(OCc2ccc3ccccc3n2)c1 (centres undefined)	74.5% (active)
COc1ccc(CCNc2ncnc3c2nnn3Cc2ccccc2)cc1	inactive
CCOc1ccc(C(C)C)cc1S(=O)(=O)n1nc(C)cc1C	33% (active)
Cc1ccccc1N1CCN(Cc2nc(Cc3ccccc3F)no2)CC1	inactive
COc1ccccc1/C=C/C=N/n1c(-c2ccc(Cl)cc2Cl)n[nH]c1=S	inactive
CN(C)c1ccc(C(CNC(=O)c2ccc(F)cc2)c2c[nH]c3ccccc23)cc1 (centres undefined)	inactive
COc1ccc(/C=C2\CCc3ccccc3C2=O)c(OC)c1OC	inactive
CCC1=NN(C(=O)Cc2ccc([N+](=O)[O-])cc2)C(O)(c2ccc(Br)cc2)C1 (centres undefined)	65% (active)
CCCCNC(=S)N/N=C1\CCCCc2ccccc21	inactive
CCOC(=O)C(C)Sc1nc2ccccc2c(=O)n1CC1CCCCC1 (centres undefined)	40.5% (active)
COc1cccc(CN(C)C(=O)CC23CC4CC(CC(C4)C2)C3)c1OC	inactive
CC(C)(C)SCCSC1=CC(=O)CC(c2ccccc2)C1 (centres undefined)	inactive
O=C(Cn1cc(C(=O)c2cccs2)c2ccccc21)NCc1cccs1	39% (active)
CCOC(=O)C(C)n1cnc2scc(-c3ccc(C)c(C)c3)c2c1=O (centres undefined)	inactive

Compound	inhibition
Cc1ccc2c(c1)N(C(=O)CCC(=O)N1CCc3ccccc3C1)CCO2	inactive
CC(C)C(=O)Nc1cccc(NC(=S)NC(=O)C(c2ccccc2)c2ccccc2)c1	52% (active)
Cc1ccc(C(=O)c2c(NC(=O)c3ccncc3)sc3c2CCCC3)cc1	inactive
CCCCCCCCCCOC(=O)Cn1c(COc2ccc(C)cc2)[n+](C)c2ccccc21	65% (active)
Cc1ccc(C2=NN(C)c3nc4ccccc4n3C2)cc1	inactive
Cc1ccc(NC2CCCN(C(=O)CCC3(C)CC3)C2)cc1C (centres undefined)	inactive
Cc1cc(Oc2ccc(Cl)cc2)nc(SCC(=O)c2ccccc2)n1	34% (active)
Brc1ccc(C2CC(c3ccccc3)=Nc3ccccc3N2)cc1 (centres undefined)	61.5% (active)
COc1cccc(OC)c1C(=O)Nc1sc2c(c1C(N)=O)CCCC2	33% (active)
COc1ccc(OC)c(C(=O)c2coc3ccc(OC)cc23)c1	47% (active)
Cc1cccc2cc(CN(Cc3nnnn3Cc3ccccc3)C3CCCC3)c(=O)[nH]c12	27% (active)
CCCC(=O)n1nc(NCc2ccc(OC)cc2)nc1NCc1ccc(OC)cc1	inactive
Cc1ccc(C(=O)c2c(NC(=O)c3ccccc3)sc(C)c2C)cc1	inactive
O=C(NNc1ccccc1Cl)C(O)(c1cccc(C(F)(F)F)c1)c1cccc(C(F)(F)F)c1	44% (active)
O=C(Nc1ccc(Cl)c(Cl)c1)N1CC=C(c2ccccc2)CC1	30% (active)
O=C(CSCc1ccc(Br)cc1)Nc1ccc(S(=O)(=O)N2CCCCCC2)cc1	inactive
O=C(Nn1c(SCc2ccc([N+](=O)[O-])cc2)nc2ccccc2c1=O)c1ccc(F)cc1	65% (active)
COc1ccc(Nc2ncnc3sc(-c4ccccc4)cc23)c(OC)c1	33.5% (active)
COc1cccc2cc(C(C)N(CCCN3CCOCC3)C(=O)Nc3ccc(Cl)cc3)oc12 (centres undefined)	42.5% (active)
Cc1onc(-c2ccc(Cl)cc2)c1-c1ccnn1S(=O)(=O)c1ccc(Cl)cc1	inactive
COc1ccc(C2Nc3ccccc3C(=O)N2Cc2ccccc2)cc1Cn1nnc2ccccc21 (centres undefined)	inactive
O=[N+]([O-])/C=C/c1ccc2c(ccn2Cc2ccccc2)c1	inactive
CCc1cccc(C)c1N(C(=O)Cn1c(CO)nc2ccccc21)C(C)COC (centres undefined)	37.5% (active)
Cc1cc(Cl)ccc1C(=O)C1CCCN(C(=O)CCN2CCCO2)C1 (centres undefined)	inactive
CCCCN(CC)C(=O)C1CCCN(S(=O)(=O)c2cccc3nsnc23)C1 (centres undefined)	inactive

Compound	inhibition
CCCCOC(=O)CCCc1ccc([N+](=O)[O-])cc1[N+](=O)[O-]	inactive
Cc1cccc(NC(=O)c2sc3nc4c(c(-c5ccco5)c3c2N)CCC4)c1	58.5% (active)
O=C(OCC(=O)N(CCc1ccccc1)Cc1ccccc1)c1ccccc1[N+](=O)[O-]	58.5% (active)
CC(Oc1ccc2ccccc2c1)C(=O)NNC(=S)NC(=O)c1ccco1 (centres undefined)	inactive
CC1=NN(c2cccc(Cl)c2)C(=O)C12CC(C)=C(C)CS2 (centres undefined)	45.5% (active)
O=C(Nc1ccccc1[N+](=O)[O-])C1C(c2ccccc2)=C1c1ccccc1	40% (active)
CCOC(=O)C1(CCOc2ccccc2)CCN(Cc2cc(OC)c(O)cc2Cl)CC1	inactive
Cn1nc(-c2ccccc2)c(CSc2cccc(Cl)c2)c1Cl	34.5% (active)
O=C(NC1Cc2ccccc2C1)c1cc(COc2cccc(C(F)(F)F)c2)on1	inactive
COc1ccc(C(=O)Nc2ccccc2C(=O)N/N=C/c2ccccc2OC)cc1	36.5% (active)
C[C@@]12C(=O)N(c3cccc(Br)c3)C(=O)N1[C@H](c1ccc(Cl)cc1)[C@@H]1C(=O)N(C3CCCCC3)C(=O)[C@@H]12	inactive
Cc1cccc(NC(=O)CN2CCCN(S(=O)(=O)c3ccc(Br)s3)CC2)c1	inactive
COc1cc(Cl)ccc1OCc1cc(C(=O)N2CC[C@@H]3CCCC[C@H]3C2)no1	inactive
O=S(=O)(Nc1cccc(Oc2ccc(Cl)cc2)n1)c1ccc(F)cc1	inactive
Cc1nn(CC(=O)Nc2nc3ccccc3s2)c(C)c1[N+](=O)[O-]	48% (active)
Cc1ccc(-c2csc(NCCc3nc4cc(Cl)c(Cl)cc4n3CCOCCO)n2)cc1	54% (active)
CCCCn1ccnc1C(=O)c1cccc(S(=O)(=O)N2c3ccccc3CC2C)c1 (centres undefined)	62% (active)
O=C(Nc1cc(Cl)cc(Cl)c1)C(NCCCO)c1ccccc1 (centres undefined)	inactive
O=C1N=C2SCCN2/C1=C\c1c(Cl)cccc1Cl	inactive
Cc1cccc(N(C)C(=O)CN2C(=O)COc3ccc(S(=O)(=O)N4CCCCCC4)cc32)c1	inactive
O=C(Nc1ccc(Oc2ccccc2)cc1)c1ccco1	50.5% (active)
Cc1cc2ccccn2c1C(=O)c1cccc(S(=O)(=O)N2CCOCC2)c1	inactive
CSc1cccc(NC(=S)N(C(C)C)C(C)c2ccccn2)c1 (centres undefined)	66.5% (active)
Cc1cccc(N2CCN(C(=O)c3cccc(S(=O)(=O)N4CCc5ccccc5C4)c3)CC2C)c1 (centres undefined)	inactive
Cc1ccccc1CSc1nnc(CCCCCNC(=O)OC(C)(C)C)o1	inactive

Compound	inhibition
CCCN1C(=O)C(Cc2nc3ccccc3c(=O)n2-c2ccccc2)c2cc(C)ccc21 (centres undefined)	47% (active)
C=CCN(N=Nc1cccc([N+](=O)[O-])c1)c1cccc([N+](=O)[O-])c1	57.5% (active)
COC(=O)C1=C(Nc2ccc(C)cc2)C=C(C)C(C(=O)OC)C1c1ccc(F)cc1 (centres undefined)	36% (active)
COc1cccc(C(=O)NCCSc2ccc(Br)cc2)c1	inactive
Cc1[nH]c2ccccc2c1CCN(Cc1cccs1)C(=S)NC(C)(C)C	inactive
O=C(NCc1ccccc1)C1=C[C@@H](C2CCCCC2)C[C@@H](OCc2ccc(CO)cc2)O1	inactive
CCOC(=O)c1c(NC(=O)CCCN2CCOCC2)sc2c1CC(C)(C)OC2	inactive
CC1=CC(C)(C)N(C(=O)CSc2nnc(-c3ccccc3)o2)c2ccc(C)cc21	inactive
O=C(Cc1ccccc1)n1nc(-c2ccccc2)nc1NCc1ccco1	inactive
Fc1cccc(Cl)c1CSc1ccc(-c2ccco2)nn1	67% (active)
COc1ccccc1NC(=O)CSc1nc2sc(C)c(C)c2c(=O)n1Cc1ccco1	48.5% (active)
CCC(c1nnnn1Cc1ccco1)N(CCc1ccccc1)Cc1cc2cccc(C)c2[nH]c1=O (centres undefined)	47% (active)
Cc1ccc(Cn2ccc(NC(=O)c3cc(C(C)C)on3)n2)cc1	inactive
Clc1ccc(COn2c(-c3ccc(Cl)cc3Cl)nc3ncccc32)cc1	41% (active)
CC1(C)CC(N2CCN(C(c3ccccc3)c3ccccc3)CC2)=CC(=[N+]2CCCCC2)C1	68% (active)
COCCN(C(=S)Nc1cccc(Cl)c1C)C(C)c1ccco1 (centres undefined)	inactive
Oc1ccc(/C=N/Nc2nc(-c3ccccc3F)nc3ccccc23)c(O)c1	inactive
O=C(Oc1ccc(Br)cc1C(=S)N1CCOCC1)c1cccc([N+](=O)[O-])c1	50% (active)
O=C(COC(=O)/C(=C/c1cccs1)c1cccs1)NCc1ccccc1Cl	29% (active)
CC(C)N(C(=O)CSc1nc(COc2ccccc2)nc2ccccc12)C(C)C	76.5% (active)
COc1cccc(-c2nn(C)c3sc(C(=O)N4CCN(c5ccccc5)CC4)cc23)c1	inactive
Cc1ncoc1C(=O)N1CCCC(C(=O)c2ccc3c4c(cccc24)CC3)C1 (centres undefined)	inactive
CCOc1ccccc1NC(=O)C12CC3CC(C1)CC(c1ccc(C)cc1)(C3)C2	inactive
Cc1ccc(OCc2cc(C(=O)N(C)CCc3ccccc3)no2)cc1C	inactive
